Compound activity (PubChem BioAssay)
Shown is part of a subset that was picked to be rich in hits.
DT40 TDP1 CPT – growth inhibition of DT40 Tdp1-/-;hTDP1 cells with camptothecin (screen for TDP1 inhibitors) | chicken DT40 Tdp1-/-;hTDP1 cells + 20 nM CPT, ATP luminescence, 48 h | Potency, µM (titrated, usually from 46.2 µM), most hits filed as inhibitors | 420,000 tested, 12% active; also: nearly all actives have a fitted effect of over 55% in size
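Chicken DT40 Tdp1-/- cells stably complemented with human TDP1 were seeded at 400 cells/well in medium containing 20 nM camptothecin, exposed to pin-transferred compounds, and grown at 37 °C for at least 48 hr. Viability was read as ATP luminescence.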
DT40 TDP1 no CPT – qHTS for Inhibitors of human tyrosyl-DNA phosphodiesterase 1 (TDP1): qHTS in cells in absence of CPT; Potency, µM (series often up to 46.2 µM), hits mostly inhibitors; AID 686978, 2013; DT40 Tdp1-/- hTDP1 cells, no CPT, ATP luminescence, 48 h; 420,000 tested, 15% active; also: nearly all actives have a fitted effect of over 55% in size
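Growth of hTDP1-complemented DT40 Tdp1-knockout cells is measured by ATP luminescence after at least 48 hr compound exposure at 37 °C, with DMSO substituting for the 20 nM CPT used in the parallel screen.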
12-LOX inh – blocks human arachidonate 12S-lipoxygenase; 580,000 tested, 1.1% active; P18054; Potency, µM (titrated, usually from 108 µM), actives largely listed as inhibitors; AID 1671190; purified 12hLO, xylenol orange hydroperoxide absorbance
Target sequence (P18054 whole entry, looked up): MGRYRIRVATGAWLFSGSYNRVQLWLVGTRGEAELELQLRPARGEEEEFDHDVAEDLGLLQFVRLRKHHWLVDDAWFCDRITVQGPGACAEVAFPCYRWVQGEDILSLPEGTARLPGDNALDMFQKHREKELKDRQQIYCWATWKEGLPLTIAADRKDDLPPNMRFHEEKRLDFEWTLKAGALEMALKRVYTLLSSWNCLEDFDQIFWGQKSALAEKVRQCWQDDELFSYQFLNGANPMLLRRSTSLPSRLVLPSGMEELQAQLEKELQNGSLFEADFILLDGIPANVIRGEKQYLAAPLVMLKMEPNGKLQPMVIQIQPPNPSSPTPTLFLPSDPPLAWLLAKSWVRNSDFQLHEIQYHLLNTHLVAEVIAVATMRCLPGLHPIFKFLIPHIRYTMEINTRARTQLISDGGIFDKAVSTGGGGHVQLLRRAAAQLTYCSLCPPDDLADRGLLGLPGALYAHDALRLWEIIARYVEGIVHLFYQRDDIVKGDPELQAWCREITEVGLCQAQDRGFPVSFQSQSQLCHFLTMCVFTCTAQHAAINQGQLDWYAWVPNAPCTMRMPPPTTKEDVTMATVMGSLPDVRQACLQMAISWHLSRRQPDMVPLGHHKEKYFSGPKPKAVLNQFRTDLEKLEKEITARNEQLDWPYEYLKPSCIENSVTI
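Hydroperoxide product was detected by ferrous iron/xylenol orange as the 573 to 405 nm absorbance ratio. Arachidonic acid at 40 uM (final) was turned over for 30 min at room temperature by 150 nM human 12hLO, pH 7.0 Hepes buffer, after 15 min compound preincubation.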
IL1B secr inh – inhibitors of inflammasome signaling (IL-1 beta secretion); THP-1 LPS/ATP IL-1B secretion, AlphaLISA, 16 h; stronger effect = lower value; 360,000 tested, 4.7% active; activity change, % at 57.5 µM; in the data active = activity change below about -50%; inconclusive = mostly about -30% to -49%
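Secreted IL-1B measured by AlphaLISA bead assay after 16 h compound exposure of THP-1 cells; compounds (final up to 57.5 uM) added 1 h before LPS (250 ng/mL) and ATP (1.25 mM) stimulation; lower signal means less secretion.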
HT1080NT lethal – kills 2HG-producing HT-1080-NT fibrosarcoma cells | HT-1080-NT fibrosarcoma viability, CellTiter-Glo ATP luminescence, 48 h | Potency, µM (highest dose often 46.1 µM), actives largely listed as cytotoxic | AID 686970 | 360,000 tested, 1.6% active;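 also: NT is the 2HG producing partner of a matched IDH1 knockdown line; nearly all actives have a fitted effect of over 55% in size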
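Compounds were tested in concentration-response format on HT-1080-NT cells for 48 hours at 37 degrees C. Cell viability came from CellTiter-Glo luminescence; curves were classified by r2, response magnitude and activity.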
HT1080 IDH1KD tx – toxicity to HT-1080 IDH1 knockdown cells (counter line); HT-1080 IDH1 knockdown viability, ATP luminescence, 48 h; Potency, µM (series often up to 46.1 µM), usual class: cytotoxic; 360,000 tested, 2% active; AID 686971
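Using the IDH1-knockdown HT-1080 line run in the same batch and compound series as the NT line, viability after 48 h at 37 °C was determined by CellTiter-Glo luminescence and expressed as % activity.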
Each line names hits and unclear results; the compound was inactive in the other large screens. Unless noted, calls follow the shape of the dose curve; as a rule, active = well fitted curve in the direction sought with a large enough effect; inconclusive = small, poorly fitted or top-dose-only effect, or another doubt; inactive = no such curve, though single readings can be large; an effect the other way counts as inactive or inconclusive.

CCOc1ccc(/C=N/Nc2ccccn2)cc1OC	DT40 TDP1 no CPT inconclusive
Cc1oc2ccc(O)c(CN3CCN(C)CC3)c2c1C(=O)Nc1cccc(Cl)c1C	DT40 TDP1 CPT 8.2µM, DT40 TDP1 no CPT 18µM, 12-LOX inh inconclusive (no result: IL1B secr inh, HT1080NT lethal, HT1080 IDH1KD tx)
CCCCOc1ccc(CNC(=O)Cc2ccc(NC(=O)N3CCCCc4ccccc43)cc2)cc1	DT40 TDP1 CPT 15µM, DT40 TDP1 no CPT 16µM (no result: IL1B secr inh, HT1080NT lethal, HT1080 IDH1KD tx)
N#CCCN1CCN(CCC#N)c2ccccc21	12-LOX inh 28µM
COc1ccccc1C(=O)NCC(=O)N/N=C/c1ccc2c(c1)OCO2	DT40 TDP1 CPT inconclusive, DT40 TDP1 no CPT inconclusive, HT1080NT lethal inconclusive, HT1080 IDH1KD tx 21µM
Cc1cc(C(=O)NCc2nc(-c3cccc(NC(=O)c4cc(C)oc4C)c3)oc2C)nc(C)n1	DT40 TDP1 no CPT 21µM (no result: IL1B secr inh, HT1080NT lethal, HT1080 IDH1KD tx)
CCOC(=O)c1cccc(NC(=O)Cc2ccc(NC(=O)N3CCCCc4ccccc43)cc2)c1	DT40 TDP1 CPT 5.2µM, DT40 TDP1 no CPT 4.6µM (no result: IL1B secr inh, HT1080NT lethal, HT1080 IDH1KD tx)
CCOC(=O)c1c(CSc2ccc(C)cc2)oc2ccc(O)cc12	DT40 TDP1 CPT inconclusive, DT40 TDP1 no CPT inconclusive, 12-LOX inh inconclusive, HT1080NT lethal inconclusive, HT1080 IDH1KD tx inconclusive
O=C(CC1CCCCC1)N1CCn2c(nnc2[C@@H]2C[C@@H](O)CN2Cc2ccccc2)C1	none (no result: DT40 TDP1 CPT, DT40 TDP1 no CPT, IL1B secr inh, HT1080NT lethal, HT1080 IDH1KD tx)
CCOc1ccc(CCNC(=O)COC(=O)c2ccccc2O)cc1OCC	none
CCc1ccc(NC(=O)CSC2=Nc3ccccc3C3=NC(CC(=O)NCc4cccs4)C(=O)N23)cc1 (stereo unspecified)	DT40 TDP1 CPT 7.3µM, DT40 TDP1 no CPT 4.6µM (no result: IL1B secr inh, HT1080NT lethal, HT1080 IDH1KD tx)
CCOC(=O)c1cnc(SC)nc1Oc1cccc(NC(=O)c2ccc(Cl)cc2)c1	DT40 TDP1 CPT inconclusive, DT40 TDP1 no CPT 23µM
COc1c(S(=O)(=O)N2CCCCC2)ccc2c(S(=O)(=O)N3CCCCC3)cccc12	DT40 TDP1 CPT 16µM, DT40 TDP1 no CPT 23µM
O=C(CCCC(=O)N1CCN(C(=O)c2cc3ccccc3[nH]2)CC1)N1CCCCC1	none (no result: DT40 TDP1 CPT, DT40 TDP1 no CPT, IL1B secr inh, HT1080NT lethal, HT1080 IDH1KD tx)
CCCCCCn1c(=O)[nH]c2c(c1=O)CCC2	none
O=C(NCc1ccnc2[nH]ccc12)c1ccc(C(F)(F)F)cc1	none (no result: DT40 TDP1 CPT, DT40 TDP1 no CPT, IL1B secr inh, HT1080NT lethal, HT1080 IDH1KD tx)
CCOC(=O)c1cc(CC)sc1NC(=O)CN1CCN(C(=O)c2ccco2)CC1	DT40 TDP1 CPT inconclusive
CCC1CCC/C1=N\NC(=O)c1ccncc1 (stereo unspecified)	none (no result: DT40 TDP1 CPT, DT40 TDP1 no CPT, IL1B secr inh, HT1080NT lethal, HT1080 IDH1KD tx)
CC1CCN(C(CNC(=O)c2ccccc2SC(F)F)c2cccs2)CC1 (stereo unspecified)	12-LOX inh 32µM (no result: DT40 TDP1 CPT, DT40 TDP1 no CPT, IL1B secr inh, HT1080NT lethal, HT1080 IDH1KD tx)
COc1cccc(C2C=C(c3ccc(Br)s3)Nc3ncnn32)c1OC (stereo unspecified)	DT40 TDP1 CPT inconclusive, DT40 TDP1 no CPT inconclusive (no result: 12-LOX inh)
CC[n+]1ccc(C[n+]2ccccc2)c2ccccc21	12-LOX inh inconclusive
COC(=O)C1=C(C)N(C)C(C)=C(C(=O)OC)C1c1ccccc1C	DT40 TDP1 CPT inconclusive, DT40 TDP1 no CPT inconclusive
O=C(O)CCC(=O)N1CCN(c2nc(-c3ccccc3)c3ccccc3n2)CC1	none
Cc1ccc(Oc2nnc(-c3cccs3)c3ccccc23)cc1	DT40 TDP1 CPT inconclusive, DT40 TDP1 no CPT 18µM
O=C1CCC2(CNC(=O)c3cnccn3)CCCC=C2N1 (stereo unspecified)	none (no result: DT40 TDP1 CPT, DT40 TDP1 no CPT, IL1B secr inh, HT1080NT lethal, HT1080 IDH1KD tx)
Cc1ccc2c(CN3CCN(Cc4ccccc4Cl)CC3)cc(=O)oc2c1	DT40 TDP1 CPT 16.4µM, DT40 TDP1 no CPT 23.1µM (no result: IL1B secr inh, HT1080NT lethal, HT1080 IDH1KD tx)
COC(=O)CCS(=O)(=O)c1ccc(C)c(C)c1	none (no result: DT40 TDP1 CPT, DT40 TDP1 no CPT, IL1B secr inh, HT1080NT lethal, HT1080 IDH1KD tx)
COc1ccccc1N1C(=O)C2CC(C)=C(C)CC2C1=O (stereo unspecified)	none
CN1CCC2(CC1)CN(C(=O)c1cnccn1)Cc1ccccc1O2	none (no result: DT40 TDP1 CPT, DT40 TDP1 no CPT, IL1B secr inh, HT1080NT lethal, HT1080 IDH1KD tx)
